Assay results from PubChem BioAssay AID1159580 (chemical genetic matrix, 2015).
Out of some 5,500 compounds screened, about 2,000 (36%) were called active. Another 18% or so got no clear call; they are omitted. Rule as the data show it: active = normalized growth mostly below about 0.91 (no sharp cut-off); inconclusive = no clear call, values can overlap the other calls; inactive = mostly above about 0.92. The list shows a part of the results.

Assay: chemical genetic growth profiling, strain panel (AID 1159580);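 also: tested at 20 µM; growth read once vehicle control cultures reached saturation at 30 °C; 1 = growth at the plate median or of vehicle wells; lower values mean less growth of the strain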
Details: S. cerevisiae deletion strains, growth OD

Measured: normalized growth

COc1[nH]c2ccc(F)cc2c1C(=O)OCC1CCN(CCNS(C)(=O)=O)CC1
inactive: locus YAL040C, strain CLN3, active compounds read low 0.958 | locus YCL061C, strain MRC1 (second series), active compounds read low 0.994 | locus YDR150W, strain NUM1, active compounds read low 0.986 | locus YDR363W, strain ESC2, active compounds read low 0.995 | locus YER002W, strain NOP16, active compounds read low 1.01 | locus YGR078C, strain PAC10, active compounds read low 1.02 | locus YJR075W, strain HOC1, active compounds read low 1.01 | locus YNL153C, strain GIM3, active compounds read low 1.01 | locus YNL175C, strain NOP13, active compounds read low 1 | locus YNL197C, strain WHI3, active compounds read low 1.02 | locus YNL224C, strain SQS1, active compounds read low 1.01 | locus YOR083W, strain WHI5 (second series), active compounds read low 0.993 | locus YPL241C, strain CIN2, active compounds read low 1.01
